Screen size: about 310,000 compounds; about 14,000 (4.5%) showed an effect of 50% or more. The effect is printed as a negative number. The sample holds strong results, similar compounds and a random draw of the others, so the mix is not that of the screen.
target: human ether-à-go-go-related gene (hERG) potassium channel (human, UniProt Q12809); assay: primary screen, population patch clamp on CHO cells stably expressing hERG; higher = less effect of the substance
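Further: peak tail current of the secondary pulse compared with the same well before compound.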

Chain of human ether-à-go-go-related gene (hERG) potassium channel (Q12809 whole entry, looked up): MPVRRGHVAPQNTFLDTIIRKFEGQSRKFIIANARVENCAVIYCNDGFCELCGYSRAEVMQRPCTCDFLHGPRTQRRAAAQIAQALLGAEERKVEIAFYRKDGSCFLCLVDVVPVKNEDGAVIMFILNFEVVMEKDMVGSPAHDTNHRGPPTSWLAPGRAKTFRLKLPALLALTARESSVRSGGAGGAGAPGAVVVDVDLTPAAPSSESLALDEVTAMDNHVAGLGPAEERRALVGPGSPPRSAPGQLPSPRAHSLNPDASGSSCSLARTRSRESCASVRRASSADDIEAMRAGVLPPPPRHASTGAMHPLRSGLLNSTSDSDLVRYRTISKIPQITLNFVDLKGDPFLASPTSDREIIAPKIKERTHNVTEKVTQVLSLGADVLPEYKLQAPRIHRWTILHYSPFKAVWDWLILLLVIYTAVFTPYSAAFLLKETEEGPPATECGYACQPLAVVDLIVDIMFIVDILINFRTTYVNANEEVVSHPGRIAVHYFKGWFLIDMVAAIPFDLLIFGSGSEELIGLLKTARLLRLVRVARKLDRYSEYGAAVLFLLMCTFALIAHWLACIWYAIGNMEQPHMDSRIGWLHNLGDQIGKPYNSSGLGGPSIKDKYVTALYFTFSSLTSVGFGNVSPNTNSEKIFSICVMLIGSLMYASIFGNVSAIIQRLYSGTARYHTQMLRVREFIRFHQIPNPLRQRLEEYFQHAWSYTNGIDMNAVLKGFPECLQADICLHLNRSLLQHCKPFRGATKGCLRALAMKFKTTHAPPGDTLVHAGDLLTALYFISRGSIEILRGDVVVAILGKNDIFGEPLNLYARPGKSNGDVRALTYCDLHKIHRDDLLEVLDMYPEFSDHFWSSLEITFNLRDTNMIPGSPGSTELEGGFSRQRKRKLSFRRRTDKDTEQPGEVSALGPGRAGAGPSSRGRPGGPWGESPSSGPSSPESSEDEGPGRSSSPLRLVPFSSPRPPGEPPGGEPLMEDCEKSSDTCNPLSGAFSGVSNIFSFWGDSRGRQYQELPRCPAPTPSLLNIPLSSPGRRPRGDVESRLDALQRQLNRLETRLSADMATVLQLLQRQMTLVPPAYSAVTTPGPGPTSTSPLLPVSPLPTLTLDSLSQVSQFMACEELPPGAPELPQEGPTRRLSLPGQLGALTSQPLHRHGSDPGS

First: Cc1cc2c(cc1C)-c1nnnn1C(C)(C)C2
Second: Cc1cccc2c1N(CCOc1ccc(C(C)(C)C)cc1)C(=O)C2=O
The “hERG current change (%, negative = inhibition) at 10uM” value of the first is higher: 15.2% for the first, -7.48% for the second.

Compared with `N#Cc1ccc(-n2c(-c3ccccc3)nnc2-c2ccccc2)cc1C#N`, `N#CC1=C(N)Oc2n[nH]c(-c3ccccc3)c2C12C(=O)Nc1ccccc12` (stereo not shown) is higher in “hERG current change (%, negative = inhibition) at 10uM” value: -15.5% for the first, 17.4% for the second.

Compared with `O=C1N/C(=N/c2ccccn2)SC1Cc1ccccc1` (stereo not shown), `Cn1c(SCC(=O)NNC(=O)Cc2ccccc2)nc2ccccc2c1=O` is higher in “hERG current change (%, negative = inhibition) at 10uM” value: -13.7% for the first, 11.7% for the second.

Going from `CCOc1ccc(NC(=O)Cn2c(=O)n(CCCC(=O)NC3CCN(Cc4ccccc4)CC3)c(=O)c3ccccc32)cc1` to `CCc1ccc(NC(=O)Cn2c(=O)n(CCC(=O)NC3CCN(Cc4ccccc4)CC3)c(=O)c3ccccc32)cc1`, the “hERG current change (%, negative = inhibition) at 10uM” value rises from -38% to 1.83%.

First: Cc1cc(NC(=O)Cn2c(=O)n(CCCCC(=O)NC3CCN(Cc4ccccc4)CC3)c(=O)c3ccccc32)n[nH]1
Second: Cc1cccc(C)c1NC(=O)Cn1c(=O)n(CCCC(=O)NC2CCN(Cc3ccccc3)CC2)c(=O)c2ccccc21
The “hERG current change (%, negative = inhibition) at 10uM” value of the first is higher: 26.5% for the first, -58.6% for the second.

First: Cc1ccc(NC(=O)Cn2c(=O)n(CCC(=O)NC3CCN(Cc4ccccc4)CC3)c(=O)c3ccccc32)cc1
Second: COc1cccc(NC(=O)Cn2c(=O)n(CCC(=O)NC3CCN(Cc4ccccc4)CC3)c(=O)c3ccccc32)c1
The “hERG current change (%, negative = inhibition) at 10uM” value of the first is higher: -1.53% for the first, -57.6% for the second.

Compared with `O=C(CCn1c(=O)c2ccccc2n(Cc2ccccc2)c1=O)NC1CCN(Cc2ccccc2)CC1`, `O=C(CCCCn1c(=O)c2ccccc2n(Cc2ccccc2)c1=O)NC1CCN(Cc2ccccc2)CC1` is lower in “hERG current change (%, negative = inhibition) at 10uM” value: -42.5% for the first, -67.9% for the second.

Going from `NC(=O)Cn1c(=O)n(CCCC(=O)NC2CCN(Cc3ccccc3)CC2)c(=O)c2ccccc21` to `O=C(CCCn1c(=O)c2ccccc2n(Cc2cccc(F)c2)c1=O)NC1CCN(Cc2ccccc2)CC1`, the “hERG current change (%, negative = inhibition) at 10uM” value falls from -6.48% to -68.6%.

First: COC(=O)c1ccccc1NC(=O)Cn1c(=O)n(CCC(=O)NC2CCN(Cc3ccccc3)CC2)c(=O)c2ccccc21
Second: O=C(CCCCn1c(=O)c2ccccc2n(Cc2ccccc2F)c1=O)NC1CCN(Cc2ccccc2)CC1
The “hERG current change (%, negative = inhibition) at 10uM” value of the first is lower: -34.8% for the first, -9.04% for the second.

First: NC(=S)N/N=C/c1coc2ccc(F)cc2c1=O
Second: Fc1ccc(/C=N/Nc2cc(N3CCOCC3)ncn2)cc1
The “hERG current change (%, negative = inhibition) at 10uM” value of the first is lower: 10.3% for the first, 15.4% for the second.

First: COCCNC(=O)c1ccc(-n2c(SCc3cccnc3)nc3ccccc3c2=O)cc1
Second: COc1ccc(CN(C(=S)Nc2ccccc2)C2CC(=O)N(c3ccc(F)cc3)C2=O)cc1 (stereo not shown)
The “hERG current change (%, negative = inhibition) at 10uM” value of the first is lower: -8.88% for the first, 26.5% for the second.

First: COC(=O)c1ccccc1N/C=C/C(=O)c1ccc(Br)cc1
Second: Nc1ccc(Oc2ccc(Br)cc2)cc1
The “hERG current change (%, negative = inhibition) at 10uM” value of the first is higher: 16.1% for the first, -4.61% for the second.

First: COc1ccc(CCC(=O)N2CC(C)OC(C)C2)cc1 (stereo not shown)
Second: COc1ccc(N2CCN(C(=O)c3cc(C)oc3C)CC2)cc1
The “hERG current change (%, negative = inhibition) at 10uM” value of the first is lower: 5.02% for the first, 12.7% for the second.

First: CCOCc1nnc(NC(=O)c2cc(C(=O)OC)cc([N+](=O)[O-])c2)s1
Second: COc1ccc(CNC(=O)c2nnn(CC(=O)Nc3cc(C)cc(C)c3)c2N)cc1
The “hERG current change (%, negative = inhibition) at 10uM” value of the first is higher: 21.3% for the first, 11.9% for the second.

Compared with `Clc1ccc(-c2csc(N/N=C\c3cccnc3)n2)cc1`, `Brc1ccc(-c2csc(N/N=C/c3cccnc3)n2)cc1` is higher in “hERG current change (%, negative = inhibition) at 10uM” value: 6.05% for the first, 19.6% for the second.

First: C(=N\Nc1nc(-c2ccccc2)cs1)/c1cccnc1
Second: C(=N\Nc1nc(-c2ccccc2)cs1)/c1ccncc1
The “hERG current change (%, negative = inhibition) at 10uM” value of the first is lower: -59.5% for the first, -50.5% for the second.

First: C(=N\Nc1nc(-c2ccccc2)cs1)/c1cccs1
Second: Br.CC(=O)Nc1ccc(-c2csc(N/N=C\c3ccncc3)n2)cc1
The “hERG current change (%, negative = inhibition) at 10uM” value of the first is higher: 18.5% for the first, 4.43% for the second.

Going from `CC(=O)Oc1ccc2oc(C)c(C(=O)N3CCOCC3)c2c1` to `Cc1c(C(=O)N2CCOCC2)oc2ccccc12`, the “hERG current change (%, negative = inhibition) at 10uM” value rises from -8.91% to 5.05%.

First: CCN(CC)C(=O)Oc1nnc(SC(C)C)n1-c1ccc(Cl)cc1
Second: Cc1occc1C(=O)N1CCN(c2ccc(Cl)cc2)CC1
The “hERG current change (%, negative = inhibition) at 10uM” value of the first is lower: -4.75% for the first, -4.41% for the second.

Going from `CN1C(=O)/C(=N\OC(=O)c2ccccc2Cl)c2ccccc21` to `Cc1[nH]n(-c2ccccc2)c(=O)c1N=Nc1cccc(C(=O)O)c1`, the “hERG current change (%, negative = inhibition) at 10uM” value rises from -42.8% to 23.1%.

First: O=C(NC1CCCC1)C1(c2ccccc2)CCN(S(=O)(=O)c2ccccc2)CC1
Second: CCOC(=O)C1(Cc2ccccc2)CCN(Cc2cccc3nccnc23)CC1
The “hERG current change (%, negative = inhibition) at 10uM” value of the first is higher: -6.14% for the first, -59.9% for the second.

Going from `CCCn1c(C(C)NC(=O)c2ccccc2)n[nH]c1=S` (stereo not shown) to `CCC(C)NC(=O)C(=O)NCc1ccccn1` (stereo not shown), the “hERG current change (%, negative = inhibition) at 10uM” value rises from 12.7% to 14.6%.

Compared with `O=C(C#Cc1ccccc1)c1ccco1`, `Cc1occc1C(=O)N1CCN(c2ccccc2)CC1` is lower in “hERG current change (%, negative = inhibition) at 10uM” value: 5.83% for the first, -8.67% for the second.

Going from `CCOC(=O)C1(CCc2ccccc2)CCN(Cc2cccc3cnccc23)CC1` to `CCOC(=O)C1(CCc2ccccc2)CCN(Cc2cccc3nccnc23)CC1`, the “hERG current change (%, negative = inhibition) at 10uM” value rises from -69.6% to -60.5%.

Compared with `CCOC(=O)C1(CCOc2ccccc2)CCN(Cc2cccc3nonc23)CC1`, `CCOC(=O)C1(Cc2cccc(OC)c2)CCN(Cc2cccc3cnccc23)CC1` is lower in “hERG current change (%, negative = inhibition) at 10uM” value: -28.6% for the first, -39.3% for the second.

Going from `CCOC(=O)c1[nH]ncc1CN1CCC(Cc2ccccc2)(C(=O)OCC)CC1` to `CCOC(=O)C1(Cc2ccc(OC)cc2)CCN(C(=O)c2cccc3nccnc23)CC1`, the “hERG current change (%, negative = inhibition) at 10uM” value rises from -35.3% to -31.4%.

First: O=C(CSC1=NCCS1)Nc1ccnc2ccccc12
Second: COc1ccc(Cl)cc1C(=O)OCC(=O)Nc1cccnc1Cl
The “hERG current change (%, negative = inhibition) at 10uM” value of the first is lower: -5.91% for the first, 15.8% for the second.

First: COc1ccc2cc(Br)ccc2c1CC(=O)NC(C)(C)C
Second: COc1ccc(N2CCN(C(=O)c3oc4ccccc4c3C)CC2)cc1
The “hERG current change (%, negative = inhibition) at 10uM” value of the first is higher: 17.3% for the first, -31.9% for the second.

First: Cn1cc(C(c2ccccc2OCC(=O)O)c2cn(C)c3ccccc23)c2ccccc21
Second: COc1ccccc1N1CCN(C(=O)c2cccc3c(=O)c(C)c(-c4ccccc4)oc23)CC1
The “hERG current change (%, negative = inhibition) at 10uM” value of the first is higher: 3.58% for the first, -31.2% for the second.

Compared with `COC(=O)c1ccc(NC(=S)NC2CCCCC2)cc1`, `C=CCOc1ccc(CN(C)C(=O)C2CCCO2)cc1` (stereo not shown) is higher in “hERG current change (%, negative = inhibition) at 10uM” value: 1.13% for the first, 2.34% for the second.

Compared with `Cc1c(C(=O)N2CCN(c3ccc([N+](=O)[O-])cc3)CC2)oc2ccccc12`, `Cc1nc2ccccc2c2oc(C(=O)N3CCN(c4ccc([N+](=O)[O-])cc4)CC3)cc12` is higher in “hERG current change (%, negative = inhibition) at 10uM” value: -72.8% for the first, -9.45% for the second.

Compared with `Cc1ccc(C(=O)N2CCN(c3ccc([N+](=O)[O-])cc3)CC2)o1`, `Cc1occc1C(=O)N1CCN(c2ccc([N+](=O)[O-])cc2)CC1` is higher in “hERG current change (%, negative = inhibition) at 10uM” value: -80.2% for the first, -77.7% for the second.

First: Cc1ccc(C(=O)N2CCN(c3ncccn3)CC2)o1
Second: Cc1cc(C(=O)N2CCN(c3ccccc3)CC2)c(C)o1
The “hERG current change (%, negative = inhibition) at 10uM” value of the first is higher: 13.4% for the first, -1.46% for the second.

Going from `Cc1c(-c2ccccc2)oc2c(C(=O)N3CCN(c4ccccc4F)CC3)cccc2c1=O` to `Cc1c(-c2ccccc2)oc2c(C(=O)N3CCN(c4ccc([N+](=O)[O-])cc4)CC3)cccc2c1=O`, the “hERG current change (%, negative = inhibition) at 10uM” value falls from -8.63% to -75.4%.

Compared with `COc1ccc(N2CCN(C(=O)CNC(=O)c3cccs3)CC2)cc1`, `Cc1cc(C(=O)N2CCN(c3ccc([N+](=O)[O-])cc3)CC2)c(C)o1` is lower in “hERG current change (%, negative = inhibition) at 10uM” value: 10.9% for the first, -73.5% for the second.

First: CCCCc1cc(=O)oc2cc(C)cc(OCC(=O)NCC3CCC(C(=O)O)CC3)c12 (stereo not shown)
Second: Cc1cccc(CCNS(=O)(=O)c2cc3c(cc2C)NC(=O)CO3)c1
The “hERG current change (%, negative = inhibition) at 10uM” value of the first is higher: -1.21% for the first, -34.4% for the second.

Going from `CC1Cc2ccccc2N1C(=O)c1cc2sccc2n1Cc1ccccc1` (stereo not shown) to `O=c1c2c3nc4ccccc4nc3n(CC3CCCO3)c2ncn1CCc1ccccc1` (stereo not shown), the “hERG current change (%, negative = inhibition) at 10uM” value falls from 7.64% to -5.67%.

First: CC[N+](C)(CC)CCCCOc1ccc2c(c1)C(=O)c1cc(OCCCC[N+](C)(CC)CC)ccc1-2.[I-]
Second: CCn1cc(C(=O)N2CCN(c3cccc(C)c3C)CC2)c(=O)c2ccc(C)nc21
The “hERG current change (%, negative = inhibition) at 10uM” value of the first is higher: 12.9% for the first, -12.9% for the second.

Going from `O=C(c1cccc(F)c1)N1C2C=CC(C2)C1(C(F)(F)F)C(F)(F)F` (stereo not shown) to `CCn1cc(C(=O)N2CCN(c3ccccc3F)CC2)c(=O)c2ccc(C)nc21`, the “hERG current change (%, negative = inhibition) at 10uM” value falls from -0.667% to -5.94%.

Compared with `C=CCn1c(COc2cccc3cccnc23)nnc1SCC(=O)O`, `Cc1nc(NCc2ccco2)c2oc3ccccc3c2n1` is lower in “hERG current change (%, negative = inhibition) at 10uM” value: 12.7% for the first, -29.8% for the second.

Going from `CC1(C)CC(=O)C(C=NC2CCCCC2)=C(O)C1` to `CCn1cc(C(=O)N2CCN(c3ccc([N+](=O)[O-])cc3)CC2)c(=O)c2ccc(C)nc21`, the “hERG current change (%, negative = inhibition) at 10uM” value falls from -10.2% to -70.9%.

Going from `Cc1c(Cl)cccc1-c1ccc(C(=O)N2CCN(c3ccc([N+](=O)[O-])cc3)CC2)o1` to `O=C(c1ccc(-c2cccc(Cl)c2)o1)N1CCN(c2ccc([N+](=O)[O-])cc2)CC1`, the “hERG current change (%, negative = inhibition) at 10uM” value falls from -14% to -58.9%.

For `O=C(c1ccc(-c2ccc(Cl)cc2)o1)N1CCN(c2ccc([N+](=O)[O-])cc2Cl)CC1`, the “hERG current change (%, negative = inhibition) at 10uM” value was 3.9%.
